A selection: hits, their analogues and other compounds. The true share with any hit is near 19%.
DT40 TDP1 no CPT: qHTS for Inhibitors of human tyrosyl-DNA phosphodiesterase 1 (TDP1): qHTS in cells in absence of CPT | DT40 Tdp1-/- hTDP1 cells, no CPT, ATP luminescence, 48 h | Potency, µM (series often up to 46.2 µM), without a hit: at the highest dose activity change, negative = growth inhibition, hits mostly inhibitors | hit rate 15% among 420,000; note: potency is the fitted concentration of half-maximal effect; nearly all actives have a fitted effect of over 55% in size
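Chicken DT40 Tdp1-/- cells complemented with human TDP1, screened without camptothecin (DMSO vehicle only), 400 cells/well. Compounds pin-transferred, cells incubated at 37 °C for at least 48 hr. Growth read as ATP-dependent luminescence (CellTiter-Glo, 30 min at RT).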
IL1B secr inh: blocks inflammasome-driven IL-1 beta release; THP-1 LPS/ATP IL-1B secretion, AlphaLISA, 16 h; stronger effect = lower value; activity change, % at 57.5 µM; hit rate 4.7% among 360,000; AID 743279; in the data active = activity change below about -50%; inconclusive = mostly about -30% to -49%
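THP-1 cells pretreated 1 hr with compounds (up to 57.5 uM final), then stimulated with LPS (250 ng/mL final) plus ATP (1.25 mM final); secreted IL-1B measured by AlphaLISA after 16 hr, decreased signal indicating inhibition.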
TDP1 cell CPT: DT40-hTDP1 cell growth loss with CPT. Potency, µM (top dose mostly 46.2 µM), without a hit: at the highest dose activity change, negative = growth inhibition, actives largely listed as inhibitors. chicken DT40 Tdp1-/-;hTDP1 cells + 20 nM CPT, ATP luminescence, 48 h. hit rate 12% among 420,000; note: potency is the fitted concentration of half-maximal effect; nearly all actives have a fitted effect of over 55% in size
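Chicken DT40 Tdp1-/- cells complemented with human TDP1, 400 cells/well, exposed to compounds plus 20 nM camptothecin for at least 48 h at 37 C; viability read as ATP content by CellTiter-Glo luminescence.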
HT1080 IDH1KD tx: toxicity to HT-1080 IDH1 knockdown cells (counter line). HT-1080 IDH1 knockdown viability, ATP luminescence, 48 h. hit rate 2% among 360,000. Potency, µM (highest dose often 46.1 µM), for inactives: top-dose activity, negative = toxicity, hits mostly cytotoxic. AID 686971;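 note: potency is the fitted concentration of half-maximal effect; 0% = DMSO wells and -100% = cell-free medium wells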
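IDH1KD HT-1080 cells, 750/well, RPMI + 5% FBS; compound pinned after 2 h settling; 48 h, 37 °C; CellTiter-Glo luminescence; % activity normalised to DMSO and no-cell wells; curves fitted, classed by r2 and efficacy.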
HT1080NT lethal: kills 2HG-producing HT-1080-NT fibrosarcoma cells. HT-1080-NT fibrosarcoma viability, CellTiter-Glo ATP luminescence, 48 h. Potency, µM (top dose mostly 46.1 µM), inactives show at the top dose activity, negative = less viability, actives largely listed as cytotoxic. AID 686970. hit rate 1.6% among 360,000;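 note: NT is the 2HG producing partner of a matched IDH1 knockdown line; potency is the fitted concentration of half-maximal effect; 0% = DMSO-treated cells and -100% = media-only wells without cells; nearly all actives have a fitted effect of over 55% in size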
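Fibrosarcoma NT cells, 750 per well in 5% FBS RPMI, were exposed to compound for 48 hours. Viability: CellTiter-Glo luminescence.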
An asterisk follows results filed as active; u = inconclusive; x = no result given; [ ] = remark or other dose. Unless noted, calls come from the whole dose curve; as a rule, active = well fitted curve in the direction sought with a large enough effect; inconclusive = small, poorly fitted or top-dose-only effect, or another doubt; inactive = no such curve, though single readings can be large; an effect the other way counts as inactive or inconclusive. Unless noted, % is set by controls: 0 for no effect and ±100 for the full control effect.

SMILES	DT40 TDP1 no CPT	IL1B secr inh	TDP1 cell CPT	HT1080 IDH1KD tx	HT1080NT lethal
COc1cc(OC)cc(C(=O)NC(=S)NCCc2ccccc2)c1	u	-6.3	-29.7%	35.5µM*	u
Cn1c(=O)c2c(nc(NCc3ccco3)n2CCc2ccccc2)n(C)c1=O	6.51µM*	-17.6	7.31µM*	-7.3%	-0.4%
Cc1cccc(C(=O)N2CCNC(=O)C2CC(=O)Nc2ccc(F)cc2)c1 (configuration not stated)	3.6%	x	5.7%	x	x
COc1ccc(C(N)CCc2ccc(C)o2)cc1 (configuration not stated)	18.4µM*	u	u	-11.9%	-12.4%
CCc1ccc2[nH]c(=O)c(CN(Cc3ccccc3)C(=O)Nc3ccccc3OC)cc2c1	u	-58.5*	u	u	u
COc1ccccc1CCn1c(=O)c(-c2ccc(F)c(F)c2)nc2cncnc21	-7.9%	x	-3.5%	x	x
CCc1cccc(OCC(=O)Nc2ccc(S(=O)(=O)N3CCCC3)cc2)c1	-12.1%	u	u	-14.3%	-3.8%
CCOC(=O)c1scc(-c2ccc(C)cc2)c1S(=O)(=O)Nc1ccc(OC)c(Cl)c1	14.6µM*	x	16.4µM*	x	x
CN(C)c1ccc(CN(C(=O)/C=C/c2ccccc2Cl)C2CCS(=O)(=O)C2)cc1 (configuration not stated)	20.6µM*	-8.8	u	-11.1%	-14.0%
COC(=O)CSc1[nH]c2ccccc2c1[N+](=O)[O-]	-28.8%	5.5	18.4µM*	-1.8%	-3.4%
COc1cc(CN2CC(=O)N(c3ccc(C)cc3)C2=S)cc(OC)c1OC	25.9µM*	1.8	u	-7.2%	-6.0%
CC(O)(c1ccccc1)C(C(c1ccccc1)N1CCOCC1)N1CCOCC1 (configuration not stated)	-13.5%	2.1	5.4%	2.6%	1.1%
COc1ccccc1CNc1nc2ccc(C)cc2n2nnnc12	-25.3%	x	-21.2%	x	x
c1ccc(OCCOc2cccc3cccnc23)cc1	-28.1%	-22.6	-15.1%	-2.9%	-2.1%
C=CCNC(=O)CSc1nc2ccccc2c(=O)n1CCc1ccc(OC)c(OC)c1	u	-17.1	u	-0.8%	2.7%
c1ccc(-c2cn(C[C@H]3CC[C@H](Cn4cc(-c5ccccn5)nn4)O3)nn2)nc1	4.7%	-6.0	-5.5%	1.3%	24.8%
O=C(NCCCn1ccnc1)c1ccc(C(F)(F)F)cc1	-1.0%	10.0	-4.0%	6.9%	14.3%
CCCCNC(=O)c1cccc(-n2c(C)nc3cccnc32)c1	-28.2%	x	-3.6%	x	x
COc1ccc(-n2cccc2/C=C/[N+](=O)[O-])cc1	3.26µM*	-103.1*	2.31µM*	u	-0.6%
CCN(C(=S)Nc1ccccc1F)C1CCCCC1	23.1µM*	-7.8	u	4.5%	5.2%
COc1cccc(NC(=O)CN(C)C(=O)c2ccc(Cl)c(S(=O)(=O)N3CCCCCC3)c2)c1	14.6µM*	-18.7	u	-12.7%	-18.5%
COc1ccc(SCC(=O)c2cc(C)c(OC(=S)N(C)C)c(C)c2)cc1	u	-19.6	20.6µM*	-15.2%	-12.8%
COC(=O)[C@@H]1[C@@H](C#N)C2(c3ccccc3-c3ccccc32)N(c2ccc(Cl)cc2)N1C#N	3.66µM*	u	3.26µM*	23.1µM*	23.1µM*
CCC1(C)NC(c2ccc3c(c2)OCO3)=CC(c2ccccc2O)N1 (configuration not stated)	11.2µM*	x	u	x	x
COc1ccccc1Nc1nc(NCc2ccco2)c2ccccc2n1	20.6µM*	x	u	23.1µM*	20.6µM*
SMILES	DT40 TDP1 no CPT	IL1B secr inh	TDP1 cell CPT	HT1080 IDH1KD tx	HT1080NT lethal
COc1cccc(C2=NOC(C(=O)NC(C)(C)C)C2)c1 (configuration not stated)	-0.3%	-9.6	-3.1%	-17.0%	8.1%
CCS(=O)(=O)CCSc1nc(-c2ccc(Br)cc2)cc(-c2ccccc2)c1C#N	-13.6%	x	-14.5%	x	x
CC(C)N(Cc1nccn1C)C(=O)c1cc(COc2ccc(F)cc2Cl)on1	u	-1.7	14.6µM*	-3.5%	-1.6%
COc1cc(OC)cc(C(=O)NCCCN2CCN(CCCNC(=O)c3cc(OC)cc(OC)c3)CC2)c1	u	-15.7	6.1%	-15.4%	11.9%
Cc1cccc(N2CCN(C(=O)c3ccc4c(c3)c(C)c(C)n4C)CC2C)c1 (configuration not stated)	20.6µM*	-22.5	16.4µM*	u	-26.3%
COc1ccc(OC)c(NC(=O)Nc2nc(C(N)C(C)C)cs2)c1 (configuration not stated)	u	-63.5*	u	u	u
CN1c2ccccc2C2(C)CCCC3=Cc4cccc([N+](=O)[O-])c4OC312 (configuration not stated)	16.4µM*	-1.9	u	-18.6%	-2.7%
Fc1cccc(Cc2c(-c3cccc(Br)c3)nc3ccc(Br)cn23)c1	u	34.6	-29.2%	-21.9%	-26.1%
Cc1cc(C(F)F)n2nc(C(=O)Nc3cc(Cl)ccc3C)nc2n1	-23.6%	x	-8.7%	x	x
CCOC(=O)c1c(NC(=O)c2ccc(Cl)s2)sc(C)c1C	-0.7%	-11.2	5.8%	22.3%	0.0%
CCOC(=O)C1CCN(S(=O)(=O)c2cccc(-c3cn4cc(Cl)ccc4n3)c2)CC1	u	-0.6	-19.5%	-3.1%	-3.7%
Cc1ccc(S(=O)(=O)Nc2ccc(NC(=O)c3c(F)c(F)c(F)c(F)c3F)cc2)cc1	u	0.0	u	u	-21.8%
COc1ccccc1N1CCN(c2ncnc3n[nH]c(Br)c23)CC1	u	16.2	u	18.4µM*	u
COCCCn1c(=O)/c(=C\c2ccccc2OC(C)C)s/c1=C(/C#N)C(=O)Nc1ccc(C(=O)O)cc1	14.6µM*	-4.0	u	-21.0%	-12.4%
O=C(CSc1c2c(nc3cc(Cl)ccc13)CCCC2)NCCN1CCOCC1	u	-91.5*	u	0.1%	-1.0%
Clc1cc(Sc2ccc(Br)cc2)nnc1-c1ccccc1	29.1µM*	-19.0	u	-17.7%	-14.2%
CCSc1nc2c(c(=O)[nH]c(=O)n2C)n1CC(O)COc1ccc(Cl)cc1 (configuration not stated)	9.2µM*	x	u	x	x
CCC1CN(Cc2cn[nH]c2-c2ccccc2)Cc2cc(OC)ccc2O1 (configuration not stated)	18.4µM*	x	-7.4%[9.04 µM]	x	x
CCCCCCC[n+]1c(/C=C/c2ccc(N(C)C)cc2)sc2ccccc21	0.282µM*	x	0.159µM*	x	x
O=C(CCCSc1nnc(Nc2ccccc2F)s1)N1CCOCC1	u	-19.6	-5.1%	-3.0%	-6.4%
Cc1ccccc1OCC(O)CN (configuration not stated)	-19.2%	-6.6	-9.3%	3.9%	-0.8%
CSc1nnc2c(n1)OC1(Nc3ccccc3-2)C(=O)Nc2ccccc21 (configuration not stated)	16.4µM*	10.0	u	6.6%	12.0%
CN(C)Cc1csc(NC(=O)Nc2cccc(C(F)(F)F)c2)n1	18.4µM*	-6.7	14.6µM*	u	u
COc1ccc(C2=Nc3ccccc3N(C(=O)c3ccc4c(c3)OCO4)C2C(=O)Nc2c(C)cccc2C)cc1 (configuration not stated)	u	-16.8	u	5.1%	0.5%
O=C(NN=Cc1ccccc1O)C1CC1	10.3µM*	-0.5	5.8µM*	-4.5%	1.3%
Cc1nc(SCC(=O)N2CCOCC2)c2c(C)c(C)sc2n1	-16.0%	10.8	4.2%	4.6%	-4.4%
Cc1c(CNC2CCCC2)c(C(=O)O)c(C)n1Cc1ccccc1	-21.4%	7.6	-16.6%	7.8%	-0.9%
